The panel holds about 83,000 compounds, 20% with a hit somewhere; the sample as a whole holds those more often.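 The test compound was applied at a single concentration to cells in 96-well plates for 48 hours, and percent growth was recorded.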 Values without a mark were called inactive. Calls of active or inactive are those of the source. How the source made its calls: active means growth percent below 10; inactive means the rest.

Among the test systems are SR leukemia; RPMI-8226 leukemia; OVCAR-8 ovarian; OVCAR-5 ovarian; OVCAR-4 ovarian; SK-OV-3 ovarian; IGROV1 ovarian; OVCAR-3 ovarian; HS 578T breast; NCI/ADR-RES ovarian; T-47D breast; BT-549 breast; MDA-MB-435 melanoma; SW-620 colon; MCF7 breast; HCT-116 colon; HCC-2998 colon; KM12 colon.
Common to all, as to assay: NCI-60 one-dose screen, 48 h (100 = growth as untreated, 0 = no growth, -100 = all killed)
Conditions in all cases: 10 µM unless noted

With `O=C(/C=C/c1cccc([N+](=O)[O-])c1)c1ccc(Nc2nc(Nc3ccc(F)cc3)nc(Nc3ccc(Cl)cc3)n2)cc1`, the growth in the experiment with SR leukemia is 8.59% (active); in the experiment with RPMI-8226 leukemia it was 32%; with OVCAR-8 ovarian it was 86.3%; in the experiment with OVCAR-5 ovarian, 62.7%; in the experiment on OVCAR-4 ovarian, 97.3%; with SK-OV-3 ovarian, 110%. Moreover, the growth was 84.4% in the experiment on IGROV1 ovarian; 104% in the experiment with OVCAR-3 ovarian; 106% with HS 578T breast; 83.9% with NCI/ADR-RES ovarian; 81.4% with T-47D breast; 103% with BT-549 breast. Further, the growth is 102% in the experiment with MDA-MB-435 melanoma; 104% with SW-620 colon; 67.1% in the experiment with MCF7 breast; 97.1% in the experiment with HCT-116 colon; 103% in the experiment on HCC-2998 colon; 105% in the experiment with KM12 colon.
`Cn1nc(-c2ccc(Cl)cc2)nc2c(=O)n(C)c(=O)nc1-2`: the growth in the experiment with SR leukemia is -40.5% (active); in the experiment with RPMI-8226 leukemia it was -22.7% (active); in the experiment with OVCAR-8 ovarian it was -58.8% (active); in the experiment on OVCAR-5 ovarian, -89.1% (active); with OVCAR-4 ovarian, -99.7% (active); with SK-OV-3 ovarian, 32.6%. Besides, the growth in the experiment with IGROV1 ovarian is 7.78% (active); with OVCAR-3 ovarian it was -40.2% (active); in the experiment on HS 578T breast it was -4.75% (active); with NCI/ADR-RES ovarian, -21.5% (active); in the experiment with T-47D breast it was -43.2% (active); in the experiment on BT-549 breast it was -46.5% (active). In addition, the growth in the experiment with MDA-MB-435 melanoma was -45.8% (active); in the experiment on SW-620 colon, -33.2% (active); in the experiment on MCF7 breast it was -62.5% (active); in the experiment with HCT-116 colon it was -37.7% (active); with HCC-2998 colon, -70.2% (active); in the experiment on KM12 colon, -15.3% (active).
As to `C=C(C)Cn1c(SCC(=O)c2cccs2)nc2sc3c(c2c1=O)CCCC3`, the growth with SR leukemia was 44%; in the experiment on RPMI-8226 leukemia, 50.7%; in the experiment with OVCAR-8 ovarian, 49%; in the experiment with OVCAR-5 ovarian it was 71.2%; in the experiment on OVCAR-4 ovarian, 73.4%; in the experiment with SK-OV-3 ovarian, 79.1%. Further, the growth in the experiment with IGROV1 ovarian was 55.1%; in the experiment with OVCAR-3 ovarian it was 64.5%; in the experiment on HS 578T breast, 65.3%; with NCI/ADR-RES ovarian, 43.9%; in the experiment with T-47D breast, 58.7%; in the experiment with BT-549 breast, 81.2%. In addition, the growth in the experiment on MDA-MB-435 melanoma was 56%; in the experiment with SW-620 colon, 38.6%; in the experiment on MCF7 breast, 46.7%; in the experiment on HCT-116 colon it was 29.3%; in the experiment with HCC-2998 colon, 76.1%; in the experiment on KM12 colon, 42.9%.
In the case of `COC12C=C/C(=C(/C(=O)OCc3ccccn3)C(=O)CCCCCCCCC3(OC)C=C/C(=C(/C(=O)OCc4ccccn4)C(=O)CCCCCCCC1)O3)O2`, the growth with SR leukemia was -9.81% (active); in the experiment on RPMI-8226 leukemia, -14.8% (active); in the experiment with OVCAR-8 ovarian, 16.8%; with OVCAR-5 ovarian it was 34.9%; with OVCAR-4 ovarian, 28.8%; in the experiment with SK-OV-3 ovarian it was 46.3%. Moreover, the growth in the experiment on IGROV1 ovarian was -39.1% (active); in the experiment on OVCAR-3 ovarian, -36.3% (active); with HS 578T breast, 49.7%; in the experiment with NCI/ADR-RES ovarian, 7.96% (active); with T-47D breast, 18.5%; in the experiment on BT-549 breast, -26.9% (active). Moreover, the growth is -23.6% (active) in the experiment on MDA-MB-435 melanoma; 8.34% (active) in the experiment on SW-620 colon; -0.915% (active) in the experiment with MCF7 breast; -59.7% (active) in the experiment with HCT-116 colon; -82.6% (active) with HCC-2998 colon; -76.2% (active) with KM12 colon.
On to `COc1ccc(NC(=O)c2sc3nc(C)c(C(=O)c4ccccc4)cc3c2N)cc1`, for which the growth with SR leukemia was 81.2%; in the experiment with RPMI-8226 leukemia, 101%; in the experiment on OVCAR-8 ovarian, 101%; with OVCAR-5 ovarian, 82.8%; in the experiment with OVCAR-4 ovarian it was 91.1%; in the experiment with SK-OV-3 ovarian, 92.6%. The growth was 101% in the experiment with IGROV1 ovarian; 103% with OVCAR-3 ovarian; 83.5% with HS 578T breast; 108% with NCI/ADR-RES ovarian; 91% in the experiment on T-47D breast; 113% with BT-549 breast. Moreover, the growth in the experiment with MDA-MB-435 melanoma is 98%; in the experiment on SW-620 colon, 90.9%; in the experiment with MCF7 breast, 88.8%; with HCT-116 colon, 108%; in the experiment on HCC-2998 colon, 103%; in the experiment with KM12 colon it was 95.3%.
As to `CCN(CC)CCOc1ccc(/C(=C(\C)Cc2ccc(OC)cc2)c2ccc(O)cc2)cc1`, the growth in the experiment on SR leukemia is -52.4% (active); in the experiment on RPMI-8226 leukemia, -33.2% (active); in the experiment with OVCAR-8 ovarian, 29%; in the experiment on OVCAR-5 ovarian, 69.3%; in the experiment on OVCAR-4 ovarian, 46.7%; in the experiment on SK-OV-3 ovarian, 64.5%. Further, the growth with IGROV1 ovarian was 47.3%; with OVCAR-3 ovarian, 46.7%; with HS 578T breast it was 33.5%; in the experiment with NCI/ADR-RES ovarian it was 53.1%; with T-47D breast it was 20.3%; in the experiment on BT-549 breast, 56.7%. The growth in the experiment on MDA-MB-435 melanoma was -67.8% (active); with SW-620 colon, -25.2% (active); with MCF7 breast, -14.8% (active); in the experiment with HCT-116 colon, -34.8% (active); with HCC-2998 colon, 0.439% (active); with KM12 colon it was 32.4%.
`CN1/C(=C/C=C/c2n(Cc3ccc4ccccc4c3)c(Cl)c(Cl)[n+]2Cc2ccc3ccccc3c2)Oc2ccccc21`: the growth in the experiment with SR leukemia is 95.3%; in the experiment on RPMI-8226 leukemia, -53.1% (active); with OVCAR-8 ovarian, -86.1% (active); in the experiment on OVCAR-5 ovarian, -83.1% (active); in the experiment on OVCAR-4 ovarian, -70.7% (active); in the experiment on SK-OV-3 ovarian, -57.2% (active). Further, the growth in the experiment on IGROV1 ovarian was -80.4% (active); with OVCAR-3 ovarian, -83.8% (active); in the experiment on HS 578T breast it was -44.4% (active); with NCI/ADR-RES ovarian, 33.4%; with T-47D breast, -50.2% (active); in the experiment with BT-549 breast, -84.8% (active). The growth was -81.8% (active) with MDA-MB-435 melanoma; -79.9% (active) in the experiment on SW-620 colon; -72.8% (active) in the experiment on MCF7 breast; -82.2% (active) in the experiment with HCT-116 colon; -87.6% (active) with HCC-2998 colon; -80.9% (active) in the experiment on KM12 colon.
With `CC/C(=C(/c1ccc(Cl)cc1)c1ccc(OCCN2CCCC2)cc1)c1ccccc1`, the growth is -10.5% (active) in the experiment with SR leukemia; 7.58% (active) in the experiment with RPMI-8226 leukemia; 69.7% in the experiment on OVCAR-8 ovarian; 82.4% in the experiment on OVCAR-5 ovarian; 72.2% with OVCAR-4 ovarian; 104% in the experiment on SK-OV-3 ovarian. For the same molecule, the growth with IGROV1 ovarian is 76.6%; in the experiment on OVCAR-3 ovarian, 70.2%; in the experiment with HS 578T breast, 71.3%; in the experiment with NCI/ADR-RES ovarian, 80.1%; with T-47D breast, 47.6%; in the experiment with BT-549 breast, 77.8%. Moreover, the growth is 60.2% in the experiment with MDA-MB-435 melanoma; 11.8% in the experiment on SW-620 colon; 23.1% in the experiment on MCF7 breast; 29.7% in the experiment with HCT-116 colon; 97.6% in the experiment on HCC-2998 colon; 37.1% with KM12 colon.
